Laboratory results reported in the supplement of paper PMC10849652.
About 8,800 targets were measured; listed, in parts, are those with a hit and a random draw of the rest. About 0.5% of all pairs of compound and target were hits. Values without a mark were called inactive.

Key:
Assay in all cases: log2 fold change, soluble protein after heating vs DMSO (PISA); higher = thermal stabilisation; K562 lysate, 10 uM; active = over 0.2 and 3.5 SD of the protein, either way, in both replicates (recomputed)
[1] = compound: Cc1cn(-c2cc(NC(=O)c3ccc(C)c(Nc4nccc(-c5cccnc5)n4)c3)cc(C(F)(F)F)c2)cn1 [nilotinib]
In short: (§1)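 Following dounce homogenisation of K562 pellets in PBS pH 7.4 with 1 mM MgCl2, crude extract at 1 mg/mL protein was incubated for 30 min with 10 μM compound. Aliquots were then heated for 3 min over 48°C-58°C and pooled, NP-40 was added to 0.5% at 4°C, and soluble protein was recovered as the supernatant at 21,000xg for 90 min. Channel-sum-equalised TMTpro 16plex LC-MS/MS quantified this protein. Each value, from duplicates, is a log-two fold change in thermal stability relative to solvent controls.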

[2] = compound: Cc1nc(Nc2n[nH]c3c2CN(C(=O)N[C@H](CN(C)C)c2ccccc2)C3(C)C)c2sccc2n1
In short: as §1

[3] = compound: Cc1nc(Nc2ncc(C(=O)Nc3c(C)cccc3Cl)s2)cc(N2CCN(CCO)CC2)n1 [dasatinib]
In short: as §1

[4] = compound: Cc1ncc(-c2ccnc(Nc3ccc(S(C)(=O)=O)cc3)n2)n1C(C)C
In short: as §1

[5] = compound: Cn1cc(-c2ccc3c(c2)CCN3C(=O)Cc2cccc(C(F)(F)F)c2)c2c(N)ncnc21
In short: as §1

[6] = compound: Cn1cc(CNCC2CCN(c3ncc(C(=O)NO)cn3)CC2)c2ccccc21 [quisinostat]
In short: as §1

[7] = compound: Cn1cncc1[C@@](N)(c1ccc(Cl)cc1)c1ccc2c(c1)c(-c1cccc(Cl)c1)cc(=O)n2C [tipifarnib]
In short: as §1

[8] = compound: NC(=O)Nc1cc(-c2cccc(F)c2)sc1C(=O)N[C@H]1CCCNC1
In short: as §1

[9] = compound: NC(=O)c1cnc(N[C@@H]2CCCC[C@@H]2N)nc1Nc1cccc(-n2nccn2)c1
In short: as §1

[10] = compound: NC1(c2ccc(-c3nc4ccn5c(=O)[nH]nc5c4cc3-c3ccccc3)cc2)CCC1
In short: as §1

UniProt Q14012, sequence (Q14012 whole entry, looked up): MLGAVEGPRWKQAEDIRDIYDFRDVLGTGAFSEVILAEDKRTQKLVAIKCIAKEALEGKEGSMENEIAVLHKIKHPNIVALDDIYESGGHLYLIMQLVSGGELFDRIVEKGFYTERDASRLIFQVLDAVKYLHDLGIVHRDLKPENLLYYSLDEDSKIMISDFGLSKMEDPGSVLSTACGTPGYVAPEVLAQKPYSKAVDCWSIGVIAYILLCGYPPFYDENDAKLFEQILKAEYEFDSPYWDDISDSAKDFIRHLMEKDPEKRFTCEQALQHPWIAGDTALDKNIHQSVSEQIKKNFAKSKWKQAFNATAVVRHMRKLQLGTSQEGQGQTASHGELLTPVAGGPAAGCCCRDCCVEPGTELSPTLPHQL
UniProt Q8TCD1, sequence (Q8TCD1 whole entry, looked up): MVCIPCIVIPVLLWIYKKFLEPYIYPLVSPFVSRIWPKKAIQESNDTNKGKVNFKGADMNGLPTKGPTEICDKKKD
UniProt P49918, sequence (P49918 whole entry, looked up): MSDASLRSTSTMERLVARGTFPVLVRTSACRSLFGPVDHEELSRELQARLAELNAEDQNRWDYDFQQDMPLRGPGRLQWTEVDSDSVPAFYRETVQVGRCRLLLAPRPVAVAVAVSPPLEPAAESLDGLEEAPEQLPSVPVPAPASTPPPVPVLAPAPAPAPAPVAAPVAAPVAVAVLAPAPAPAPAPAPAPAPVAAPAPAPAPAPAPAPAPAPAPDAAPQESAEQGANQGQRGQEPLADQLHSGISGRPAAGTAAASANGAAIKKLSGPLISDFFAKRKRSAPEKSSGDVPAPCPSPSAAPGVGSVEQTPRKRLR
UniProt P49069, sequence (P49069 whole entry, looked up): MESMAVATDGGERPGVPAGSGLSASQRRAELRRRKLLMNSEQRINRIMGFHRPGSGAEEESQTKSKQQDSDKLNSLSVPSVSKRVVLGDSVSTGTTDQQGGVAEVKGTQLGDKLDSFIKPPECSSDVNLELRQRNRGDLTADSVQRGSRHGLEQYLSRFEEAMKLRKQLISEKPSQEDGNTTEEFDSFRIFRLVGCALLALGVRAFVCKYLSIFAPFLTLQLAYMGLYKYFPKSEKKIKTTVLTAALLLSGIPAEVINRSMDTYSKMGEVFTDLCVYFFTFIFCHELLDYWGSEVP
UniProt Q13042, sequence (Q13042 whole entry, looked up): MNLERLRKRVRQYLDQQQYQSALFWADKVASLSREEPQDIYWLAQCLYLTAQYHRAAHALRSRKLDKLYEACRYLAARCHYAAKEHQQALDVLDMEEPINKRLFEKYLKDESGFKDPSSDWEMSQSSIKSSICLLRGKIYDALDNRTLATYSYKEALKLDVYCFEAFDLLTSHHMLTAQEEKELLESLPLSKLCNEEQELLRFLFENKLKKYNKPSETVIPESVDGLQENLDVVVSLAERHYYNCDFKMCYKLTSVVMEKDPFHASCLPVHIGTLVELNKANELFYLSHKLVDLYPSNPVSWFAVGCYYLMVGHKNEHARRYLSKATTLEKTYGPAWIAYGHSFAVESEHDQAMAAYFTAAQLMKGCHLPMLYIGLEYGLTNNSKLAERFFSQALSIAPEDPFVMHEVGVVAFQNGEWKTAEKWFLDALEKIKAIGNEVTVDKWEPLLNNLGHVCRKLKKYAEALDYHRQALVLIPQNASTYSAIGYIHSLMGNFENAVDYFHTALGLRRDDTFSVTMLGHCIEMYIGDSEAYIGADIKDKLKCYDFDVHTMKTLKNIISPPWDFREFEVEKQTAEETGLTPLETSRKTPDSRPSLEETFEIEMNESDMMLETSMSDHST
UniProt P45973, sequence (P45973 whole entry, looked up): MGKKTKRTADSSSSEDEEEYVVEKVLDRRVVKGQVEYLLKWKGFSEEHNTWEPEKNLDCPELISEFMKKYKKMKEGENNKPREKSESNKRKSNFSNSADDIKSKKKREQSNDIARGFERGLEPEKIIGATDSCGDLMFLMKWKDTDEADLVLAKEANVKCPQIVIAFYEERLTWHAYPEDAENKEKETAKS
UniProt Q9UQ88, sequence (Q9UQ88 whole entry, looked up): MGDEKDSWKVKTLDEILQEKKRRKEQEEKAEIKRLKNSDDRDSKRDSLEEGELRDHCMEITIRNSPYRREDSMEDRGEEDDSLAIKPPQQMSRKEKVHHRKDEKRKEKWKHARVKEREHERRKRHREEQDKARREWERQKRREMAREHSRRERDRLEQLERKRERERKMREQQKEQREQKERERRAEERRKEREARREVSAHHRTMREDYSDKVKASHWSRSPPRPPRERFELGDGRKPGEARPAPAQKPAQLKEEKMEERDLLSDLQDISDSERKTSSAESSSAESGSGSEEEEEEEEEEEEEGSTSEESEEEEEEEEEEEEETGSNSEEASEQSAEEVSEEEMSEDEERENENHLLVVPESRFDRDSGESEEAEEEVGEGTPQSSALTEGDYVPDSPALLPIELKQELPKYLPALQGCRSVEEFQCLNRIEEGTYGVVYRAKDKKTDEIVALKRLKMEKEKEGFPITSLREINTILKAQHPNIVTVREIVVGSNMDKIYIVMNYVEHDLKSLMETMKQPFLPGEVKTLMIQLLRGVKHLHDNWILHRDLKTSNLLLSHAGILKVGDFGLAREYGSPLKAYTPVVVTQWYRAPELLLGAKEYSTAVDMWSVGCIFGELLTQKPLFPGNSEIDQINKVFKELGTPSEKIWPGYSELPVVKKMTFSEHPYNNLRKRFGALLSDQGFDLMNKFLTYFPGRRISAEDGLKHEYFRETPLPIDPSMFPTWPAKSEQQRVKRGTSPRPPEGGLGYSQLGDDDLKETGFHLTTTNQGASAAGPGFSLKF
UniProt O60566, sequence (O60566 whole entry, looked up): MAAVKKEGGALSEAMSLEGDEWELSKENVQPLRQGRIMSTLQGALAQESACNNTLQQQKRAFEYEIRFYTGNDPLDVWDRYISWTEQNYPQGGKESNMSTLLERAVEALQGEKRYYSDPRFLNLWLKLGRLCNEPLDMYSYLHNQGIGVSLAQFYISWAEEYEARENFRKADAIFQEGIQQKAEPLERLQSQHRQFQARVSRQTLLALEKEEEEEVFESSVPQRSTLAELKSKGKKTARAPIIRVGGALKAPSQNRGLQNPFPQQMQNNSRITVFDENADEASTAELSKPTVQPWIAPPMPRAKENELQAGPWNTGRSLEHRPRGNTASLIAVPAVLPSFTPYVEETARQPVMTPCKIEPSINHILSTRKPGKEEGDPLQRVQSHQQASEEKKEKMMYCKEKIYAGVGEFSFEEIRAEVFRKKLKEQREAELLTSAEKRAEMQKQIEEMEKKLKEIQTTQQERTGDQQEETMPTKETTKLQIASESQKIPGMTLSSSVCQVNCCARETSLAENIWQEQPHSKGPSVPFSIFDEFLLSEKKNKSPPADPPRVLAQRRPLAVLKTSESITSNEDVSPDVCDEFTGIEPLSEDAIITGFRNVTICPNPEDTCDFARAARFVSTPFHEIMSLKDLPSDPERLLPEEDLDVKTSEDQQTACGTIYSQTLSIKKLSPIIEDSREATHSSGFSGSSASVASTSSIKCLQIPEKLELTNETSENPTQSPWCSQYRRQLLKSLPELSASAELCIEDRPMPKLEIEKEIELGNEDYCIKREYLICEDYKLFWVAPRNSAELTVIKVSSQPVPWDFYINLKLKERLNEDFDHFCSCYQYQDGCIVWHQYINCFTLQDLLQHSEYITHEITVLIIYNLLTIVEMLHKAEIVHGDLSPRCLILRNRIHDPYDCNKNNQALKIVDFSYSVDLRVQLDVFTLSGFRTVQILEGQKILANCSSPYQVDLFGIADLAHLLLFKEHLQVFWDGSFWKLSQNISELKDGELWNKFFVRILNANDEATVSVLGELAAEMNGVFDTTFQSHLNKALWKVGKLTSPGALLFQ
UniProt Q8ND76, sequence (Q8ND76 whole entry, looked up): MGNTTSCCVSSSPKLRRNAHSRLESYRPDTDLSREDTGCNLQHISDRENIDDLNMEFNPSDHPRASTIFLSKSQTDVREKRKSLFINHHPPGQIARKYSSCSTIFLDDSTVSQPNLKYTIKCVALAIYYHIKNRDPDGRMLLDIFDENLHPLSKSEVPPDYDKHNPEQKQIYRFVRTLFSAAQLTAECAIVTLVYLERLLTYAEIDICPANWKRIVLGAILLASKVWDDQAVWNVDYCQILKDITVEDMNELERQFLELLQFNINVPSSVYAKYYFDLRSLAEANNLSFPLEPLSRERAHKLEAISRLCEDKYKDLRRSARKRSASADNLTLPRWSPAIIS
UniProt Q9Y2V0, sequence (Q9Y2V0 whole entry, looked up): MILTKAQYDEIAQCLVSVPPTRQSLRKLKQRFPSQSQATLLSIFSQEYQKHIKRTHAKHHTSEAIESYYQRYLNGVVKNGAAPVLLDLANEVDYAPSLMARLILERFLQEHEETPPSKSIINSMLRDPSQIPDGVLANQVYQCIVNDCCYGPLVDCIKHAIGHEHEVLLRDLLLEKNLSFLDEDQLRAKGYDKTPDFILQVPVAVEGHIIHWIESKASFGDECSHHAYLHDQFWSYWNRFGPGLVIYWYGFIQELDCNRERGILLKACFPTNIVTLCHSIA
UniProt Q6P4E1, sequence (Q6P4E1 whole entry, looked up): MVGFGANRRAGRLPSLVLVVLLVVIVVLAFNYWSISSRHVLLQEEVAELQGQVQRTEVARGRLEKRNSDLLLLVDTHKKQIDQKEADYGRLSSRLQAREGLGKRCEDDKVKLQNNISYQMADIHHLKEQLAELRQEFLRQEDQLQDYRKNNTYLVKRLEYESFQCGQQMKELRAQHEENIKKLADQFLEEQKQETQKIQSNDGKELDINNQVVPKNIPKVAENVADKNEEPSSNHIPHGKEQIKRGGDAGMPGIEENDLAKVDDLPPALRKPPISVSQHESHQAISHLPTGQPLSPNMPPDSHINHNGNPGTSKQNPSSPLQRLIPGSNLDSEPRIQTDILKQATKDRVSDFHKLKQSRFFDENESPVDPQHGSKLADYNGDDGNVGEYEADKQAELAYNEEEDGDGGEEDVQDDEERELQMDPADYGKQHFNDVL
UniProt Q9Y6H1, sequence (Q9Y6H1 whole entry, looked up): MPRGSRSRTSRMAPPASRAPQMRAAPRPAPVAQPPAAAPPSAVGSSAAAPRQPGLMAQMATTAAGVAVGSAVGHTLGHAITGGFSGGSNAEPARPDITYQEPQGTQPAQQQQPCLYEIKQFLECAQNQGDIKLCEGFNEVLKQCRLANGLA

| Target | log2 fold change [1] | log2 fold change [2] | log2 fold change [3] | log2 fold change [4] | log2 fold change [5] | log2 fold change [6] | log2 fold change [7] | log2 fold change [8] | log2 fold change [9] | log2 fold change [10] |
| --- | --- | --- | --- | --- | --- | --- | --- | --- | --- | --- |
| CASC4 (UniProt Q6P4E1) | -0.072 | -0.006 | 0.037 | 0.053 | 0.029 | 0.021 | -0.033 | -0.024 | 0.035 | -0.011 |
| CAMK1 (UniProt Q14012) | -0.086 | 0.04 | 0.021 | 0.064 | 0.008 | -0.12 | -0.071 | 0.194 | 0.018 | -0.023 |
| CANX isoform 2 (UniProt P27824) | -0.006 | 0.008 | 0.012 | -0.02 | -0.02 | -0.029 | -0.064 | -0.011 | -0.004 | -0.011 |
| C18orf32 (UniProt Q8TCD1) | 0.058 | -0.078 | -0.026 | 0.072 | 0.167 | 0.027 | 0.093 | -0.11 | -0.084 | 0.062 |
| CCNK isoform 4 (UniProt O75909) | 0.011 | -0.03 | -0.051 | -0.009 | 0.003 | 0.009 | -0.004 | -0.006 | -0.005 | -0.011 |
| C1orf131 isoform 5 (UniProt Q8NDD1) | -0.106 | -0.059 | 0.048 | -0.135 | 0.034 | -0.103 | 0.073 | -0.025 | -0.035 | 0.002 |
| ATP6V0A2 (UniProt Q9Y487) | 0.034 | -0.008 | -0.028 | 0.027 | 0.003 | -0.065 | -0.033 | -0.011 | 0.001 | -0.001 |
| BRD4 (UniProt O60885) | 0.034 | -0.009 | -0.018 | 0.019 | -0.001 | -0.091 | -0.019 | 0.013 | -0.051 | -0.008 |
| CDC16 (UniProt Q13042) | -0.013 | 0.023 | -0.012 | -0.027 | 0.019 | 0.01 | 0.017 | 0.024 | -0.019 | -0.014 |
| ATP5PF isoform 2 (UniProt P18859) | 0.059 | 0.046 | 0.026 | 0.164 | -0.013 | 0.11 | 0.066 | -0.058 | -0.029 | -0.051 |
| CDK1 (UniProt P06493) | -0.026 | 0.018 | -0.027 | 0.067 | -0.02 | 0.003 | 0.015 | 0.012 | 0.127 | 0.015 |
| CDK5RAP2 (UniProt Q96SN8) | 0.024 | -0.009 | -0.002 | 0.056 | -0.015 | -0.081 | -0.011 | -0.006 | -0.104 | -0.001 |
| C3orf33 (UniProt Q6P1S2) | -0.105 | -0.15 | -0.013 | 0.009 | -0.072 | -0.14 | 0.007 | 0.274 | 0.094 | 0.123 |
| BOLA2 (UniProt Q9H3K6) | 0.039 | -0.036 | -0.002 | -0.021 | 0.009 | 0.063 | 0.01 | -0.042 | -0.013 | 0.096 |
| CHAF1A (UniProt Q13111) | -0.027 | 0.032 | -0.068 | 0.008 | -0.032 | -0.053 | 0.019 | -0.001 | -0.031 | 0.036 |
| CELF2 isoform 3 (UniProt O95319) | 0.054 | 0.038 | -0.015 | -0.028 | -0.043 | 0.036 | -0.129 | -0.037 | -0.021 | 0.068 |
| CAPNS1 (UniProt P04632) | -0.007 | 0.027 | 0.035 | -0.002 | -0.014 | 0.078 | 0.017 | -0.077 | -0.05 | 0.01 |
| CDC45 isoform 3 (UniProt O75419) | -0.022 | 0.013 | -0.044 | -0.003 | 0.038 | 0.015 | -0.022 | 0.047 | 0.003 | -0.058 |
| CHCHD2 (UniProt Q9Y6H1) | -0.102 | 0.039 | 0.016 | -0.075 | 0.031 | -0.049 | 0.058 | -0.014 | -0.029 | 0.136 |
| C15orf41 (UniProt Q9Y2V0) | -0.041 | 0 | 0.09 | 0.038 | -0.036 | -0.023 | -0.014 | 0.076 | 0.024 | 0 |
| C9orf72 (UniProt Q96LT7) | 0.017 | -0.063 | -0.025 | 0.073 | 0.001 | -0.034 | -0.065 | -0.03 | 0.015 | -0.014 |
| CCNY (UniProt Q8ND76) | 0.017 | 0.016 | -0.021 | 0.05 | 0.065 | -0.216 | 0.057 | 0.077 | -0.022 | 0.025 |
| CHD4 isoform 2 (UniProt Q14839) | 0.006 | 0.008 | -0.011 | -0.006 | 0.015 | -0.038 | -0.008 | 0.031 | 0.01 | 0.001 |
| CDKN1C (UniProt P49918) | -0.054 | -0.035 | 0.083 | 0.094 | 0.055 | 0.091 | 0.037 | -0.091 | -0.101 | 0.04 |
| CCNA2 (UniProt P20248) | -0.014 | 0.064 | 0.04 | 0.234 (active) | -0.051 | -0.086 | -0.015 | 0.005 | 0.063 | -0.021 |
| CDK11A (UniProt Q9UQ88) | -0.007 | 0.053 | -0.016 | 0.085 | -0.001 | -0.031 | -0.029 | 0.035 | -0.029 | -0.034 |
| CDK9 isoform 2 (UniProt P50750) | -0.035 | 0.255 | 0.003 | 0.403 (active) | -0.007 | -0.028 | -0.016 | 0.009 | 0.078 | -0.04 |
| CAMLG (UniProt P49069) | 0.048 | -0.082 | 0.017 | -0.069 | 0.064 | 0.01 | -0.084 | 0.005 | -0.009 | 0.046 |
| BUB1B isoform 3 (UniProt O60566) | 0.007 | -0.012 | -0.015 | 0.014 | 0.024 | -0.076 | -0.013 | 0.028 | -0.003 | -0.004 |
| CBX5 (UniProt P45973) | 0.014 | 0.011 | 0.028 | 0.052 | -0.017 | -0.09 | -0.024 | 0.014 | -0.004 | 0.007 |
